Sampled rows, rich in hits. Any-hit rate of the full collection: about 12%.
KCC2 mod = modulators of human KCC2 chloride dependent transport; B-score of Tl+ flux slope (higher = more flux/activation; lower = inhibition) at 10 µM; KCC2 cells, thallium flux FluoZin-2 fluorescence; Q9H2X9; actives 2.2% (n = 190,000);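 active means thallium flux slope and its plate-corrected score both differing from the plate sample mean at a set confidence after two filtering rounds, in either direction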;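 further: slope of fluorescence scaled to starting intensity during 10 to 20 s after thallium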
m-calpain inh = blocks pig calpain II enzyme activity | actives 0.37% (n = 220,000) | inhibition, % at 16 µM | purified calpain II, fluorogenic peptide substrate, 30 min;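 active means inhibition above about 50%, limit read from the data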
ROMK primary = modulators of human ROMK potassium channel; Tet-inducible ROMK, thallium flux fluorescence; actives lie on both sides; B-score at 10 µM; actives 2% (n = 130,000); AID 1918;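 active means signal ratio slope over the read window, or its plate-corrected B-score, at least 3 SD from the plate mean, either direction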;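 further: B-score of the F/F0 ratio slope over 7 to 12 s after thallium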
WT yeast gro inh = growth inhibition of WT yeast, mitochondrial fusion screen | mitochondrial fusion phenotypic screen, WT strain | inhibition, % at 10 µM | actives 2.1% (n = 190,000) | AID 1362; in the data active means inhibition above about 58%; tested in S. cerevisiae
Lmaj promast = reduces viability of Leishmania major promastigotes. resazurin fluorescence viability. inhibition, % at 10 µM. actives 9% (n = 200,000); in the data active means inhibition above about 50%;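 further: promastigotes grown with compound for 44 hours at 28 °C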
An asterisk follows results filed as active; . = no result given.

SMILES | KCC2 mod | m-calpain inh | ROMK primary | WT yeast gro inh | Lmaj promast
O=C(c1ccc(Br)s1)N1CCN(Cc2ccc3c(c2)OCO3)CC1 | -1.3 | 9 | . | 13 | 82*
CC(=O)N1CCC(O)(c2cccc(C(F)(F)F)c2)CC1 | 0.005 | -4 | . | 96* | -5
Cc1cc(C)n(C(=O)c2ccc([N+](=O)[O-])c(Cl)c2)n1 | -0.44 | 22 | . | -12 | 92*
Oc1ccccc1-c1nc(N2CCN(Cc3ccccc3)CC2)c2ccccc2n1 | 0.71 | 3 | . | 24 | 19
COc1cc(OC)nc(/N=C/N(C)C)n1 | 0.69 | -10 | 0.0056 | 1 | -7
O=C(CN(c1ccc(F)cc1)S(=O)(=O)c1ccc2c(c1)OCCO2)NCc1cccnc1 | 0.044 | 26 | 1.4 | -4 | 29
Cc1ccc(CO/N=C\Cc2snc(Sc3ncc(C(F)(F)F)cc3Cl)c2C#N)cc1 | -0.34 | -29 | 0.44 | -2 | -5
COc1ccc(CCN(/C=C2\Sc3ccccc3C2=O)C(C)=O)cc1OC | -0.99 | 10 | . | . | .
COc1ccc(C(=O)OCC(=O)Nc2cc(C)on2)c(OC)c1OC | -0.51 | 13 | 0.26 | 12 | 3
CCC(C)N(CC(=O)Nc1cccc(C)c1C)C(=O)CCl (stereo not given) | 0.55 | 40 | -3.1 | 12 | 64*
S=C(NC1CCCC1)N1CCN(c2ccc(Cl)cc2)CC1 | -2.2 | 7 | -0.23 | 41 | -2
CN(C)c1ccc(-c2n(C)c3ccccc3[n+]2C)cc1 | . | 0 | -0.032 | -1 | 100*
COc1cccc(CNC(=O)CCC2CCCN(C(=O)CCn3cncn3)C2)c1 (stereo not given) | -0.057 | 1 | 1.9 | -10 | -3
COc1cc(OC)cc(-c2nnc(Nc3nc4c(F)cccc4s3)o2)c1 | 9.1* | -42 | 2 | 14 | -7
N#CCCN(Cc1ccccc1)C(=S)Nc1ccccc1 | 0.4 | -17 | -0.62 | -11 | 52*
Cc1ccc(-n2nnnc2-c2ccccc2)cc1 | 0.029 | 40 | 0.34 | 19 | -4
Cc1cc(C)n2c(SCC(=O)N(CC(C)C)c3c(N)n(CC(C)C)c(=O)[nH]c3=O)nnc2n1 | . | -20 | 0.67 | -10 | -6
COc1ccc(Nc2c(-c3ccc(C)cc3)nc3cnccn23)cc1 | 0.59 | 75* | -3 | -14 | 4
C/C(=N\Nc1cccc2cccnc12)c1ccc(C)cc1 | 0.77 | 21 | -0.47 | 74* | -1
COc1ccc(Sc2nc(-c3ccccn3)ncc2OC)cc1 | -0.42 | 20 | -0.083 | 63 | 101*
CCCc1cc(=O)[nH]c(SCCN2C(=O)c3ccccc3C2=O)n1 | -0.67 | -14 | 0.19 | -8 | -7
Cc1onc(-c2ccccc2)c1C(=O)NC(=S)NNC(=O)c1ccncc1 | 0.9 | -6 | . | -6 | -3
Fc1cc(F)cc(NC(=S)NCCCN2CCOCC2)c1 | 1.2 | 0 | 0.007 | -7 | 54*
Cc1cc([N+](=O)[O-])nn1CCCC(=O)Nc1cc(Oc2ccccc2)cc([N+](=O)[O-])c1 | -0.21 | 56* | 0.095 | 11 | -3
NNC(=O)CCc1nc2ccc(O)cc2[nH]1 | -0.032 | 10 | 0.13 | 5 | -2
SMILES | KCC2 mod | m-calpain inh | ROMK primary | WT yeast gro inh | Lmaj promast
CN(C1CC(C)(C)N(O)C(C)(C)C1)S(=O)(=O)CC12CCC(CC1=O)C2(C)C (stereo not given) | -0.0032 | -1 | -0.63 | -9 | -9
Cc1nn(C)c(C)c1NC(=O)c1ccc(Cl)cc1 | . | -25 | 0.00025 | 3 | -2
Cc1ccc(C)c(-n2[nH]c3c4c(ccc3c2=O)C(=O)c2ccccc2C4=O)c1 | -0.047 | -20 | 0.52 | 67* | 11
CCn1cc(C(=O)NCC(C)C)c(=O)c2cc(F)c(N3CCN(C)CC3)cc21 | -0.6 | -73 | -1.1 | . | .
COc1cc(/C=N/OCC(=O)NC2CCCCC2C)ccc1OCc1ccc(Cl)cc1 (stereo not given) | 0.75 | 30 | 0.38 | 22 | 83*
C[n+]1ccc(CC2C(=[N+]([O-])[O-])C=Nc3ncnn32)cc1 (stereo not given) | -0.33 | -10 | 0.51 | 8 | -7
COc1cccc(CN2CCCC(C(=O)c3ccc4c(c3)OCO4)C2)c1O (stereo not given) | -0.4 | 7 | 1.3 | 14 | 82*
Cc1cc2cc3c(cc2nc1SCC(=O)Nc1nc(C)c(C)s1)OCO3 | . | 46 | . | -13 | 83*
CC(C)NC(=S)N1CCN(Cc2ccc3c(c2)OCO3)CC1 | 0.026 | -23 | 0.72 | -12 | -5
